About 83,000 compounds went through this panel and 20% of them were active in at least one assay; those are over-represented in the sample as a whole.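 For each line, cells grew in 96-well plates with the test compound present at a single concentration for 48 hours.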 A number with no mark means an inactive call. Active and inactive are the calls of the source. Rule for the calls: active = growth percent below 10; inactive = the rest.
Experiments:
Experiment in all cases: NCI-60 one-dose screen, 48 h (100 = growth as untreated, 0 = no growth, -100 = all killed)
Details in all cases: 10 µM
[1] = tested on: SN12C renal
[2] = tested on: UO-31 renal
[3] = tested on: TK-10 renal
[4] = tested on: ACHN renal
[5] = tested on: CAKI-1 renal
[6] = tested on: A498 renal
[7] = tested on: CCRF-CEM leukemia
[8] = tested on: MOLT-4 leukemia
[9] = tested on: SR leukemia

Row | SMILES | growth [1] | growth [2] | growth [3] | growth [4] | growth [5] | growth [6] | growth [7] | growth [8] | growth [9]
1 | COc1ccc(Oc2nc(NC3CCCC3)nc(Sc3ccc(OC)cc3)n2)cc1 | 78.9% | 57.5% | 109% | 79.5% | 49.3% | 65.5% | 53.2% | 40.2% | 45.7%
2 | FC(F)(F)c1ccc(-c2cnc(-n3cc(COCCN4CCCCC4)nn3)nc2NC2CCCCCC2)cc1 | 60.4% | -6.86% (active) | -14% (active) | 35.7% | 46.6% | 66% | -5.93% (active) | -24.1% (active) | -37.4% (active)
3 | COc1ccc(-c2nn(-c3cccc(NC(=O)c4ccc(Cl)c(Cl)c4)c3)cc2-c2ccncc2)cc1Cl | 86.7% | 47.6% | 85% | 78.8% | 73.1% | 54.7% | 61.7% | 62.7% | 24.3%
4 | Nc1ccc2c(c1)C1(CCC2)NC(=O)NC1=O (stereo unspecified) | 97.3% | 93.3% | 109% | 101% | 95.7% | 101% | 96.9% | 98.8% | 89.7%
5 | CCCCCCc1cc(N=Nc2ccc(S(=O)(=O)Nc3cc(C)nc(C)n3)cc2)c(O)cc1O | 97.2% | 74.5% | 107% | 99.1% | 98.9% | 98.7% | 94.8% | 88.7% | 91.9%
6 | CC(=O)O[C@]1(C)CC[C@H]2[C@H](CNCCc3ccc(Cl)cc3)C(=O)O[C@@H]2C2=C(C)C(=O)C[C@H]21 | 94.2% | 78.1% | 97.7% | 96.2% | 98.5% | 86.9% | 83.6% | 71% | 81.4%
7 | NC(=O)CC1(c2ccccc2)CCCCC1 | 101% | 93.1% | 109% | 104% | 96.8% | 102% | 98.9% | 94.2% | 90.9%
8 | O=C(Nc1cccc(-n2cc(-c3ccncc3)c(-c3ccc(O)c(Cl)c3)n2)c1)c1cccc(C(F)(F)F)c1 | 49.9% | 15.8% | 46.9% | 29.6% | 12.2% | 57.7% | 19.8% | 29.8% | 18.4%
9 | Cc1cccc2c1O/C(=C\c1ccc([N+](=O)[O-])o1)C2=O | -17.5% (active) | -62.6% (active) | -88.2% (active) | -81.9% (active) | -3% (active) | 49% | -26.4% (active) | -14.7% (active) | 2.46% (active)
10 | O=C1/C(=C\c2ccc(F)cc2)CN(C(=O)c2ccccc2F)C/C1=C\c1ccc(F)cc1 | -57.1% (active) | -72.6% (active) | 9.87% (active) | -33.1% (active) | -35.4% (active) | 47.5% | -16.4% (active) | -1.83% (active) | -17.7% (active)
11 | N#Cc1ncc(-c2cc(F)c(F)c(F)c2)c(NC2CCCCCC2)n1 | 83.6% | 89.4% | 105% | 92.6% | 92.9% | 52.2% | 83.9% | 78.1% | 78.8%
12 | c1ccc2c(-c3nc(N4CCOCC4)c4c5c(sc4n3)CCCCCC5)cccc2c1 | 99.5% | 101% | 116% | 100% | 99.2% | 102% | 96.9% | 97.2% | 94.8%
13 | COc1ccc(-c2nn(-c3cccc(NC(=O)c4ccc(N5CCOCC5)c(C(F)(F)F)c4)c3)cc2-c2ccncc2)cc1Cl | 85.2% | 40.9% | 82.8% | 60.3% | 47.9% | 60% | 38.3% | 42.1% | 27.2%
14 | c1ccc(CNc2ncnc3scc(-c4cccs4)c23)nc1 | 63% | 47.7% | 126% | 54.7% | 58% | 27.6% | 63.7% | 50.5% | 61.5%
15 | Nc1c(C(=O)Nc2ccccc2Cl)sc2nc3c(cc12)C(=O)CCC3 | 56.7% | 68.9% | 64.3% | 57.1% | 20.7% | -10.9% (active) | 19.4% | 86.8% | 42.3%
16 | O=[N+]([O-])c1ccc(Oc2cc(Cl)c(Cl)cc2Cl)c(C(F)(F)F)c1 | 103% | 80.2% | 115% | 96.8% | 92.3% | 90.5% | 93.5% | 87.5% | 100%
17 | ClC(Cl)(Cl)c1nc2nccnc2[nH]1 | 98% | 80.4% | 119% | 103% | 87.2% | 107% | 96.7% | 104% | 102%
18 | COc1cc(-c2cc(/C=C3\C(=O)Nc4ccccc43)[nH]n2)cc(OC)c1OC | 53.7% | 37.2% | 68.1% | 51.1% | 25.4% | 46.5% | 22.3% | 6.03% (active) | 34.1%
19 | Cc1ccc(S(=O)(=O)OCCN(CCOS(=O)(=O)c2ccc(C)cc2)c2c[nH]c(=O)[nH]c2=O)cc1 | 97.4% | 82.8% | 112% | 99% | 97.5% | 117% | 101% | 104% | 104%
20 | COc1ccc(-c2cc(/C=C3\C(=O)Nc4ccc(Cl)cc43)[nH]n2)cc1OC | 87.1% | 71.1% | 90% | 79.4% | 81.3% | 76% | 72.2% | 57.5% | 55.2%
21 | O=C(Nc1cccc(-n2cc(-c3ccncc3)c(-c3cc(O)cc(Cl)c3)n2)c1)Nc1ccc(Cl)c(C(F)(F)F)c1 | 34.6% | 18.5% | 25.9% | 21.3% | 29.1% | 21.5% | 9.31% (active) | -18% (active) | -30.6% (active)
22 | Nc1c(C(=O)Nc2cccc3ccccc23)sc2nc3c(cc12)C(=O)CCC3 | 30.8% | 53% | 74.7% | 34.5% | 23.2% | -17.6% (active) | 7.9% (active) | 11.1% | 4.39% (active)
23 | O=C1/C(=C/c2ccc([N+](=O)[O-])s2)Oc2ccccc21 | -23.1% (active) | -78.1% (active) | -21.5% (active) | -55.3% (active) | -26.8% (active) | 97.9% | -13% (active) | -6.14% (active) | 7.01% (active)
24 | CCOC1(OCC)OC(c2ccccc2)=C(C#N)C(/C=C\c2ccccc2)C1(OCC)OCC (stereo unspecified) | 81.3% | 74% | 97.1% | 83.5% | 84.8% | 83.7% | 79.1% | 81.7% | 52.8%
25 | CSCCCNC(=O)c1ccc2c(c1)/C(=C/c1[nH]c(C)cc1C)C(=O)N2 | 22% | 9.33% (active) | 29.4% | 0.349% (active) | 9.54% (active) | -25.9% (active) | 52.2% | 29.1% | 10.7%
26 | COc1cccc(NC(=O)c2sc3nc4c(cc3c2N)C(O)CCC4)c1 (stereo unspecified) | 30.3% | 40.3% | 79.8% | 42% | 34.4% | -7.35% (active) | 11.2% | 6.41% (active) | 0.382% (active)
27 | CCC(=O)N1C/C(=C/c2ccc(Br)cc2)C(=O)/C(=C/c2ccc(Br)cc2)C1 | -48.8% (active) | -95.9% (active) | -31.2% (active) | -54.9% (active) | -25.9% (active) | -66.4% (active) | -12% (active) | -15.1% (active) | -35.6% (active)
28 | CC1=C(N2CCOCC2)C(N2CCOCC2)=C(C)C(=O)C1=O | 110% | 83.6% | 99% | 101% | 101% | 88.6% | 102% | 92.7% | 97.4%
29 | COc1cc(-c2cc(/C=C/C(=O)c3ccc(N)cc3)[nH]n2)cc(OC)c1OC | 13.2% | 6% (active) | -2.46% (active) | -52.8% (active) | 9.46% (active) | -8.28% (active) | 5.88% (active) | 3.34% (active) | 9.82% (active)

From PubChem BioAssay (NCI)
